For test [1], the target named is ATP-dependent DNA helicase Q1 (Homo sapiens) (UniProt P46063). As to the kind of experiment: qHTS Validation Assay for Inhibitors of RecQ-Like Dna Helicase 1 (RECQ1) (AID 2353). Summed up: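 RECQ1T1 50 nM; forked duplex (20 bp + 30-nt ss tails) 200 nM, ATP 2 mM final; pH 8.0, 2 mM MgCl2, 2.5 ug/ml poly(dI-dC); 15 min compound preincubation; discontinuous kinetic read over 2 h at RT.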
Background: In qHTS, concentration-response curves come from the screen itself.

Test [2] can be described thus: Cytometric Cell-Based qHTS for Inhibitors of the mTORC1 Signaling Pathway in MEF (Tsc2-/-, p53-/-) Cells (AID 2660).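 Also: Tsc2 and p53 null MEFs carrying empty vector with compound for 24 h; percent of cells above a phospho-rpS6 to PI ratio cutoff in each well; series mostly up to about 38 µM.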 In outline: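 Percent of cells positive for normalized phospho-S6 staining is reported, with the cutoff set from rapamycin (7.5 nM) versus DMSO wells. Tsc2-/-, p53-/- MEFs received compound for 24 hrs.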
Test [3] can be described thus: High Content Imaging Cell-Based qHTS for Inhibitors of the mTORC1 Signaling Pathway in MEF Cells (AID 2667). Also: potency is read from the fitted curve at half-maximal effect. In outline: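 Fixed-cell imaging of phospho-S6 (Ser235/236, Alexa-488) after 24 hrs of compound treatment at 37 degree Celsius. Signal was normalized to Hoechst, and thresholds from the highest and lowest wells split cells into % active versus % non-active.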

The nature of test [4]: Cytometry Cell-Based qHTS for Inhibitors of the mTORC1 Signaling Pathway in MEF cells (AID 2668). Also: potency is read from the fitted curve at half-maximal effect. In outline: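 In MEFs grown in DMEM + 10% FBS, a 24 hrs compound exposure preceded imaging of phospho-rpS6 Ser235/236 by laser-scanning cytometry.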
The nature of test [5]: Validation screen for inhibitors of Lassa infection (AID 463096; calls by dose curve; also: potency is read from the fitted curve at half-maximal effect).
Test [6] can be described thus: Validation screen for small molecules that induce DNA re-replication in MCF 10A normal breast cells (AID 463097). Also: nearly all actives have a fitted effect of over 60% in size. Also: potency is read from the fitted curve at half-maximal effect. Summed up:
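Following 48 hr compound incubation (37 C, 5% CO2), MCF 10A cells receive Hoechst for 40 min at 37 C. Nuclei are then scanned (excitation 405 nm, emission 500-530 nm) for total fluorescence intensity.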

Test [7] in a line: qHTS Validation Assay to Find Inhibitors of Chronic Active B-Cell Receptor Signaling (AID 485345; active = well fitted curve in the direction sought with a large enough effect in the main read-out, with a control signal flat, not every such curve was filed as active). Summed up:
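TMD8 ABC-DLBCL cells with dox-inducible green luciferase–IκBα fusion and red native luciferase; compounds 46 uM–3 nM, 4 h at 37C with doxycycline in 0.5% FBS IMDM. Green/red ratio normalized to basal and 10 uM MG-132.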

Test [8] has as its target Beta-2 adrenergic receptor (Homo sapiens) (UniProt P07550). As to the kind of experiment: qHTS validation assay of beta-arrestin-biased ligands of beta2-adrenergic receptor (AID 485366). In outline: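 Screening used a titration range of up to 46 microM in a beta-arrestin recruitment Tango luciferase assay. Cells in 1% FBS medium were treated 18 hr at 37 degrees C, and luminescence was normalized to %Activity.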

The nature of test [9]: Quantitative high throughput screen for delayed death inhibitors of the malarial parasite plastid, 96 hour incubation (AID 488745). Also: nearly all actives have a fitted effect of over 70% in size. Also: potency is read from the fitted curve at half-maximal effect. In outline: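 Decreased firefly luciferase luminescence indicates inhibited growth of reporter-integrated P. falciparum after two generations (96 h, 37 C, 5% CO2). Infected erythrocytes at 0.1% parasitemia, 2% hematocrit, in Albumax-supplemented RPMI 1640.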

A short description of test [10]: Quantitative high throughput screen for delayed death inhibitors of the malarial parasite plastid, 48 hour incubation (AID 488752). Also: nearly all actives have a fitted effect of over 65% in size. Also: potency is read from the fitted curve at half-maximal effect. Summed up:
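One-generation (48 h) growth assay: a decrease in luciferase signal from an integrated reporter in P. falciparum-infected red cells (0.1% parasitemia, 2% hematocrit) after compound exposure at 37 C indicates parasite inhibition.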

Test [11] has as its target Thioredoxin reductase 1, cytoplasmic (Rattus norvegicus) (UniProt O89049). As to the kind of experiment: qHTS Assay for Substrates of Mammalian Selenoprotein Thioredoxin Reductase 1 (TrxR1) (AID 488772).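 Also: series mostly up to about 57 µM; a drop in NADPH fluorescence below the no-compound background marks a TrxR1 substrate.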 Summed up: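 In this dual-purpose format, potential substrates are identified from the first fluorescence read after selenite addition, not from the 8-minute delta. Rat enzyme is preincubated with NADPH and then with compound at ~22 deg C.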

Test [12] shares this target. As to the kind of experiment: qHTS Assay for Inhibitors of Mammalian Selenoprotein Thioredoxin Reductase 1 (TrxR1) (AID 488773). Also: nearly all actives have a fitted effect of over 40% in size. Also: potency is read from the fitted curve at half-maximal effect. As to conditions: Potency: inhibition. Summed up: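 Inhibition is scored from the loss of NADPH fluorescence between first and last reads of an 8-min kinetic run. Selenite (400 uM) was the substrate, added after 15 min compound preincubation at room temperature.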

Test [13] has as its target Flap endonuclease 1 (Homo sapiens) (UniProt P39748). Description: qHTS Validation Assay for the Inhibitors of Human Flap endonuclease 1 (FEN1) (AID 488816). In outline:
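Steps: add FEN1 (10 nM reagent) or buffer only; pin compounds; hold 15 min at room temperature; start with substrate, 50 nM final; read at 0 and 15 min; correct, normalize and fit a four-parameter Hill curve.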

Test [14] concerns the target M-phase phosphoprotein 8 (Homo sapiens) (UniProt Q99549). As to the kind of experiment: qHTS Validation Assay for Inhibitors for MPP8 Chromodomain Interactions with Methylated Histone Tails (AID 488949).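 Also: 50 nM MPP8 with 50 nM peptide preformed then compounds added for 30 min; AlphaScreen signal from MPP8 chromodomain bound to biotinylated H3K9me3 peptide; top concentration of the series differs between compounds; nearly all actives have a fitted effect of over 55% in size.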 In outline:
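Chemiluminescent proximity assay: histidine-tag capture via nickel acceptor beads, biotin peptide via streptavidin donor beads. Protein and peptide each at 50 nM, pH 7.4, with 30 min incubations at room temperature for complex formation, compound exposure and bead binding.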

Test [15] has as its target Chromobox protein homolog 1 (Homo sapiens) (UniProt P83916). As to the kind of experiment: qHTS Validation Assay for Inhibitors of HP1-beta Chromodomain Interactions with Methylated Histone Tails (AID 488953). Also: nearly all actives have a fitted effect of over 50% in size. Also: potency is read from the fitted curve at half-maximal effect. Summed up:
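AlphaScreen proximity signal from streptavidin donor and nickel chelate acceptor beads (final 10 ug/mL) after 30 min dark incubation. Compounds had 30 min at room temperature with preformed complex of 50 nM HP1-beta and 50 nM b-H3(1-18)K9me3 in PBS pH 7.4 with 0.01% Tween-20.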

The target in test [16] is Methanococcus maripaludis chaperonin (MmCpn) (UniProt Q6LX38). As to the kind of experiment: High-Throughput Screening for Modulators of Cytosolic Chaperonin Activity: MmCpn Primary Screen (AID 488978). Summed up:
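HTRF readout (320 nm excitation, 590/665 nm emission) of ADP generated by 50 nM MmCpn hydrolysing 30 uM ATP during 10 min at 37C; compound preincubated 5 min RT.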

For test [17], the target named is Transient receptor potential cation channel subfamily V member 1 (Homo sapiens) (UniProt Q8NER1). Description: HTS Assay for Compounds that Act as Enhancers of the Vanilloid Receptor 1 (AID 488979). In outline: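 TRPV1-expressing cells loaded with Fluo-8 calcium dye; compounds added and calcium influx read kinetically for 3 min (agonist phase), then capsaicin at EC20 added and read 2 min more for enhancement. Fluorescence ex 480/em 520 nm.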

The target of test [18] is RecQ-like DNA helicase BLM (Homo sapiens) (UniProt P54132). As to the kind of experiment: qHTS Validation Assay for Inhibitors of Bloom's syndrome helicase (BLM) (AID 2364). In outline:
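BLM 50 nM in 25 mM Tris-HCl pH 8.0, 5 mM NaCl, 2 mM MgCl2, 1 mM DTT, 0.01% Tween-20, 2.5 ug/ml poly(dI-dC); 15 min cpd preinc, RT. Start: 200 nM forked DNA + 2 mM ATP (final). TAMRA read, 2 reads 2 h apart.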

The target of test [19] is Ubiquitin carboxyl-terminal hydrolase 2 (Homo sapiens) (UniProt O75604). Description: qHTS Validation Assay for Inhibitors of Ubiquitin-specific Protease USP2a Using CHOP2 as the Reporter (AID 463106). Summed up:
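Inhibition is expressed relative to NEM as the full-inhibition control, with concentration-response curves classed by fit quality, magnitude and activity. Enzyme (USP2 core, 10nM) meets 25nM Ub-CHOP2 after compound preincubation; readings are taken at 60min.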

In test [20] the target is ATP-dependent 6-phosphofructokinase (Trypanosoma brucei brucei) (UniProt O15648). As to the kind of experiment: qHTS Validation Assay to Find Inhibitors of T. brucei phosphofructokinase (AID 485368). In outline:
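PFK-generated ADP was measured after 45 min at room temperature using ADP-Glo. The reaction contained 0.5 mM F6P and 0.1 mM ATP.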

The structures appear in SMILES notation. Results filed as inconclusive are left out. Active and inactive are the calls of the source. Unless noted, calls follow the shape of the dose curve; as a rule, active = well fitted curve in the direction sought with a large enough effect; inconclusive = small, poorly fitted or top-dose-only effect, or another doubt; inactive = no such curve, though single readings can be large; an effect the other way counts as inactive or inconclusive.

Sequence of Methanococcus maripaludis chaperonin (MmCpn) (Q6LX38 1-543): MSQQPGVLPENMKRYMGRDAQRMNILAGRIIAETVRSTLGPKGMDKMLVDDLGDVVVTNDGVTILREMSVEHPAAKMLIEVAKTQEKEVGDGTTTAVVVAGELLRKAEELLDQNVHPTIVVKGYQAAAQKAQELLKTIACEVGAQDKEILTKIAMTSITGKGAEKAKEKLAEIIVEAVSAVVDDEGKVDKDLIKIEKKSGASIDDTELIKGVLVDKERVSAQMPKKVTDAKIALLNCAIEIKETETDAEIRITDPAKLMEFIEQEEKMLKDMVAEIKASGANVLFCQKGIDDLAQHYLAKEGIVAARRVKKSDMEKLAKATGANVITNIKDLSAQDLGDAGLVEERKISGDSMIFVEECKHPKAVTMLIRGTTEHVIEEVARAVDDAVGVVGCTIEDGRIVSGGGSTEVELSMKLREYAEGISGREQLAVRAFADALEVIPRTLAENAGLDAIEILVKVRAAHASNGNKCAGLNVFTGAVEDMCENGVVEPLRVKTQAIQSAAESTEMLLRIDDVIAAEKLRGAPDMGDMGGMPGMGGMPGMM
Sequence of Ubiquitin carboxyl-terminal hydrolase 2 (Homo sapiens) (O75604 whole entry, looked up): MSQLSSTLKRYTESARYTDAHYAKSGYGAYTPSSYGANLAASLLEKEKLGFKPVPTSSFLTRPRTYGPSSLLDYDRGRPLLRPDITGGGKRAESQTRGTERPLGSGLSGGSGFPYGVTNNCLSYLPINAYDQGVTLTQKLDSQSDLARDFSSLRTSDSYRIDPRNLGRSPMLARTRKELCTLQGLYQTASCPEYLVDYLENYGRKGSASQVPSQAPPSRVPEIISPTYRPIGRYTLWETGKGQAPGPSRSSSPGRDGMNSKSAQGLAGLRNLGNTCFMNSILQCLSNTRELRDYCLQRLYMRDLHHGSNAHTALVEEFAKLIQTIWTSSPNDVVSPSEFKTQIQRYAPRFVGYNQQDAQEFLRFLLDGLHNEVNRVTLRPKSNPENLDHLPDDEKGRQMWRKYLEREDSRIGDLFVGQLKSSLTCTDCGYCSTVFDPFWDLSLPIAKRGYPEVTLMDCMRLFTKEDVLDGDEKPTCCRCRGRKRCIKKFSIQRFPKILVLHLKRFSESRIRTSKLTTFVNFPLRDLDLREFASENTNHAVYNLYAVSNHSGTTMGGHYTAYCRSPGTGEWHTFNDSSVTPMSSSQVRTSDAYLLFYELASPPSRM
Sequence of Chromobox protein homolog 1 (Homo sapiens) (P83916 whole entry, looked up): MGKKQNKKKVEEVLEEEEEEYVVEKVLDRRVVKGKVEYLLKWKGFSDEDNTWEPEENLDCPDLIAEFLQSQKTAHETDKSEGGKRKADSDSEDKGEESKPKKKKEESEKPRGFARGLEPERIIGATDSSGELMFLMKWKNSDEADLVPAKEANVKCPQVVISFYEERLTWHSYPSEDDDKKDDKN
Sequence of RecQ-like DNA helicase BLM (Homo sapiens) (P54132 whole entry, looked up): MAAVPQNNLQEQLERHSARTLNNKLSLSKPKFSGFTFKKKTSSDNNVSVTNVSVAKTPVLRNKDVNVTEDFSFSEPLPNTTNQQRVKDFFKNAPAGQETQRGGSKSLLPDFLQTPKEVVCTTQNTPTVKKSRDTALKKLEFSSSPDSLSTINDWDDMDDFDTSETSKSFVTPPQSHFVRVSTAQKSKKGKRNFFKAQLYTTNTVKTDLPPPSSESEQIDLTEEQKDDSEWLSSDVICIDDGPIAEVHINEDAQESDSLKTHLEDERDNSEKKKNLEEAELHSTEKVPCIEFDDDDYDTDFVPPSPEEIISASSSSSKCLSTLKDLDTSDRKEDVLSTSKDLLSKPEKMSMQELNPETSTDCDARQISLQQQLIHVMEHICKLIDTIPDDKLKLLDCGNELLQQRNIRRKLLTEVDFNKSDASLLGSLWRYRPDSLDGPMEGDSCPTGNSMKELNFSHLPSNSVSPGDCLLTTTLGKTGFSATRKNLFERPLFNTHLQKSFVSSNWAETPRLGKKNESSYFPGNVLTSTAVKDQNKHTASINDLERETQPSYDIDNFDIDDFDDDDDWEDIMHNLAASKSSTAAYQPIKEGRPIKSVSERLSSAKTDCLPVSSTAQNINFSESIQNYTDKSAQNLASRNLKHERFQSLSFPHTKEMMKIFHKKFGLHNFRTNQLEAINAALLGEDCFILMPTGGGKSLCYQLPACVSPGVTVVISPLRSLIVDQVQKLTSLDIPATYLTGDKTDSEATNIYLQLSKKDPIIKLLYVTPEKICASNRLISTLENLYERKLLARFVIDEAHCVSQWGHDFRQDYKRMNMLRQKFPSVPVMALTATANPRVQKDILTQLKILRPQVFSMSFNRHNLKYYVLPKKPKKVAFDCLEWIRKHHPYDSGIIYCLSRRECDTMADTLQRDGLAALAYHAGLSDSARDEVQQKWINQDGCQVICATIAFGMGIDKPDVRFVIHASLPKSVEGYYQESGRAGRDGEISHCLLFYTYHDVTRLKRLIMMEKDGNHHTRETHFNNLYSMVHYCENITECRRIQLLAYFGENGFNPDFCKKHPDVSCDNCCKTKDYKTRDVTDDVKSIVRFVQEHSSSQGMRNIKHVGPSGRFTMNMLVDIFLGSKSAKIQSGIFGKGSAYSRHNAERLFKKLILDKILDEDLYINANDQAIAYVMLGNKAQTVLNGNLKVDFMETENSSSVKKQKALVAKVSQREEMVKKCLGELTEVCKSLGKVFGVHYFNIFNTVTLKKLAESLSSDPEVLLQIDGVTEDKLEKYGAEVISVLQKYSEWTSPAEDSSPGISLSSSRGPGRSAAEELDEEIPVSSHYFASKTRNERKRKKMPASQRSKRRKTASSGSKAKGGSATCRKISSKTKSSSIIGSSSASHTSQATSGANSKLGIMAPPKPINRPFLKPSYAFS
Sequence of ATP-dependent 6-phosphofructokinase (Trypanosoma brucei brucei) (O15648 whole entry, looked up): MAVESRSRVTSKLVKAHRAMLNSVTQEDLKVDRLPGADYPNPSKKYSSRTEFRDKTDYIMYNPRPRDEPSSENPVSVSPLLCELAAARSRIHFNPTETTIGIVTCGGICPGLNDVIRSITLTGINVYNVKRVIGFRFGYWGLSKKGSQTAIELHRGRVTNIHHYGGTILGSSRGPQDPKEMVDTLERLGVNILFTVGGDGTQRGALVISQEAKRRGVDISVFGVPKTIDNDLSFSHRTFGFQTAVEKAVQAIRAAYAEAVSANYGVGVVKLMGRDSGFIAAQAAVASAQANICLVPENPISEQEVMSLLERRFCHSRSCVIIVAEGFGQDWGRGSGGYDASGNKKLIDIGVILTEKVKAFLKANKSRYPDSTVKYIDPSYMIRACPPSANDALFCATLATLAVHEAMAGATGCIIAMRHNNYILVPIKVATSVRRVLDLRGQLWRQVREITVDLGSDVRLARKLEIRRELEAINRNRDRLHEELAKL
Sequence of Flap endonuclease 1 (Homo sapiens) (P39748 whole entry, looked up): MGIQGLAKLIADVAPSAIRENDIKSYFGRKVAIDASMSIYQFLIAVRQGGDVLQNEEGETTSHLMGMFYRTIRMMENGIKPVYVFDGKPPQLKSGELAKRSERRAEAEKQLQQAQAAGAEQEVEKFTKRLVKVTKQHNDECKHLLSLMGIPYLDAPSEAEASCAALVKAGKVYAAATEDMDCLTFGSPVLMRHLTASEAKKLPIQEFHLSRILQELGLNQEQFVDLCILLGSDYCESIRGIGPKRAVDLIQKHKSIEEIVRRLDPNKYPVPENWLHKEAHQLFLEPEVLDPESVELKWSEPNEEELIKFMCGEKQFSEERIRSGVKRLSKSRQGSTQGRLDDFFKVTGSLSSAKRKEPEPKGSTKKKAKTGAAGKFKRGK
Sequence of ATP-dependent DNA helicase Q1 (Homo sapiens) (P46063 whole entry, looked up): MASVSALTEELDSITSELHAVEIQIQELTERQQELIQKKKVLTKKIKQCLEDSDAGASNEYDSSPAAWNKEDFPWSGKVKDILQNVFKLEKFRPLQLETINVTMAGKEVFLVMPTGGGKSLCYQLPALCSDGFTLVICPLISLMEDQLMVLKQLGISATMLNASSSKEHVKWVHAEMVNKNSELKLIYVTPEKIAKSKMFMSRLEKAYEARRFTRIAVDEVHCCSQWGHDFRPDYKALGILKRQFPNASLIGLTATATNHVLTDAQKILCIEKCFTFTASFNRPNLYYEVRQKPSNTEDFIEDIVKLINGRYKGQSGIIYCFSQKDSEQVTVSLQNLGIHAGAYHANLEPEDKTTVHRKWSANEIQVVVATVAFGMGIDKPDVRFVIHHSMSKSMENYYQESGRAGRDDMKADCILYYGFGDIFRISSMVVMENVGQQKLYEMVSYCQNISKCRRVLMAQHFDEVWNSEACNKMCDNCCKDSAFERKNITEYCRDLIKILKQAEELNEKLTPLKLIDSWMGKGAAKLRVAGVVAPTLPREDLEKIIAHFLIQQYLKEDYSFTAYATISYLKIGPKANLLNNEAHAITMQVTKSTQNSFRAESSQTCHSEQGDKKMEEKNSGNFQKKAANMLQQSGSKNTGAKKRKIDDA
Sequence of Beta-2 adrenergic receptor (Homo sapiens) (P07550 whole entry, looked up): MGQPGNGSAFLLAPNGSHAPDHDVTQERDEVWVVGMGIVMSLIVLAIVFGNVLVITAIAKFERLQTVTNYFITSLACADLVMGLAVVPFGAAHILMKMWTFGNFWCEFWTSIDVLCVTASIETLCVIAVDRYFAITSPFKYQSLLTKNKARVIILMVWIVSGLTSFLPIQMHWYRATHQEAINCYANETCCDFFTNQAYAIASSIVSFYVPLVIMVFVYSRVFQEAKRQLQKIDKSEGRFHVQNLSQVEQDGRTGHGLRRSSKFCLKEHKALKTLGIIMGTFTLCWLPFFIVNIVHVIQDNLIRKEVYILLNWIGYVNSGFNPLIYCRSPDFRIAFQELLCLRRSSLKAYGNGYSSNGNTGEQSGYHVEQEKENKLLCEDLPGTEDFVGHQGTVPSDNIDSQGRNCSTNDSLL

Consider `NCC1(CC(=O)O)CCCCC1`, for which the molecule was called inactive in test [1], in test [2], in [7], in test [8], in test [11] and in test [16]. Further, the outcome in test [17] was inactive. Besides, the Potency entry in test [3], in test [4], in [5], in test [6], in test [9] and in test [10] was “inactive” throughout. Besides, the Potency result in test [12], in test [13], in test [14] and in test [15] was “inactive” throughout.
In the case of `CC(=O)[C@H]1CC[C@H]2[C@@H]3CC[C@H]4C[C@H](O)CC[C@]4(C)[C@H]3C(=O)C[C@]12C`, the molecule was called inactive in test [1], in test [2], in test [7], in [8], in test [11] and in [16]. Also, the result in [17] was inactive. The Potency entry in [18], in test [3], in test [4], in test [5], in test [6] and in test [19] was “inactive” throughout. Besides, the Potency entry in [20], in test [9], in test [10], in test [12], in test [13] and in test [14] was “inactive” each time. For the same molecule, the Potency entry in test [15] is “inactive”.
On to `Nc1ccncc1`, for which the call in [1], in test [2], in [7], in [8], in test [11] and in test [16] was inactive. Besides, in [17], the result was inactive. For the same molecule, the Potency entry in test [18], in test [3], in [4], in [5], in test [6] and in test [19] was “inactive” in each case. Further, the Potency result in test [9], in test [10], in [12], in test [13] and in test [14] was “inactive” throughout.
For `CCCC(C)(COC(N)=O)COC(=O)NC(C)C` (stereo unspecified), the result in test [1], in [2], in test [7], in [8], in test [11] and in test [16] was inactive. The outcome in test [17] was inactive. The Potency entry in [18], in test [3], in test [4], in test [5], in [6] and in test [19] was “inactive” each time. Moreover, the Potency result in test [9], in test [10], in test [12], in [13] and in [14] was “inactive” throughout. The Potency in test [15] was 0.006 µM (active).
Turning to `NN=C(N)N`, the molecule was classed as inactive in test [1], in test [2], in test [7], in test [8], in [11] and in test [16]. In addition, the outcome in test [17] was inactive. Besides, the Potency entry in test [3], in test [4], in test [5], in test [6], in [19] and in test [20] was “inactive” each time. The Potency entry in [9], in [10], in [12], in [13], in test [14] and in test [15] was “inactive” throughout.
On to `COC[C@H]1OC(=O)c2coc3c2[C@@]1(C)C1=C(C3=O)C2CCC(=O)[C@@]2(C)C[C@H]1OC(C)=O` (stereo partly specified), for which the molecule was called inactive in test [1], in test [2], in [8], in test [11], in [16] and in [17]. Further, the Potency result in test [18], in test [3], in test [4], in test [19], in test [20] and in [13] was “inactive” throughout. Besides, the Potency result in test [14] and in test [15] was “inactive” throughout. The values for the Potency in test [9] and in test [12] were 8.28 µM (active) and 11.9 µM (active), respectively.
On to `C=C(C)[C@H]1Cc2c(ccc3c2O[C@@H]2COc4cc(OC)c(OC)cc4[C@@H]2C3=O)O1`, for which the call in [1], in test [2], in test [8], in test [11], in test [16] and in test [17] was inactive. For the same molecule, the Potency in test [3] is 0.0465 µM (active); in test [4], 0.0585 µM (active); in [5] it was 5.62 µM (active); in test [6], 1.41 µM (active); in test [15], 35.5 µM (active). For the same molecule, the Potency entry in [19], in test [10], in [12], in test [13] and in test [14] was “inactive” in each case.
For `CCCN1CCC[C@@H]2Cc3nc(N)ncc3C[C@H]21`, the call in [1], in test [2], in test [7], in [8], in test [11] and in test [16] was inactive. In test [17], the result was inactive. The Potency entry in [18], in test [3], in test [4], in [5], in test [6] and in [19] was “inactive” each time. The Potency entry in [20], in [9], in test [10], in [12], in [13] and in [14] was “inactive” in each case. The Potency entry in test [15] is “inactive”.
For the molecule `Oc1ccc(C2CNCCc3c2cc(O)c(O)c3Cl)cc1` (stereo unspecified), the Potency result in test [5] is “inactive”.
The same measure, in the same setting: then `C[C@](N)(Cc1ccc(O)c(O)c1)C(=O)O`, with “inactive”; and `Cc1cccc(C)c1OCC(C)N` (stereo unspecified), with “inactive”; and `CCCC(CCC)C(=O)O`, with “inactive”.
Regarding `CNCCC(Oc1ccc(C(F)(F)F)cc1)c1ccccc1` (stereo unspecified), the Potency entry in test [18], in [20] and in [15] was “inactive” each time.
`CN(C)C(=O)C(CCN1CCC(O)(c2ccc(Cl)cc2)CC1)(c1ccccc1)c1ccccc1`: the Potency is 18.5 µM (active) in [3]; 13.1 µM (active) in [4]; 12.6 µM (active) in test [5]; 7.38 µM (active) in test [9]; 8.28 µM (active) in test [10].
Turning to `Cc1oncc1C(=O)Nc1ccc(C(F)(F)F)cc1`, in test [5], the Potency result was “inactive”.
On to `CCCN1CCC[C@@H]2Cc3[nH]ncc3C[C@H]21`, for which the result in [2], in [7], in test [8], in test [11] and in test [16] was inactive. In addition, the Potency result in test [3], in [4], in test [19], in test [20], in [12] and in test [13] was “inactive” each time. Also, the Potency entry in [14] and in test [15] was “inactive” each time.

Source of the values: PubChem BioAssay (NCATS).
